# Screening data deposited in PubChem by National Center for Advancing Translational Sciences (NCATS).
# A selection: hits, their analogues and other compounds. The true share with any hit is near 0.45%.
# FMDV Renilla = Primary qHTS Assay for Foot and Mouth Disease Virus Antivirals against NCGC Sytravon and CBC Compound Libraries: Renilla Luciferase Signal. FMDV replicon cells, Renilla luciferase signal. Potency, µM (highest dose often 57.5 µM), inactives show at the top dose activity change, negative = inhibition, most hits filed as inhibitors. 120,000 compounds, 0.32% hits; note: nearly all actives have a fitted effect of over 55% in size
# FMDV FLuc = Primary qHTS Assay for Foot and Mouth Disease Virus Antivirals against NCGC Sytravon and CBC Compound Libraries: Firefly Luciferase Signal; Potency, µM (series often up to 57.5 µM), without a hit: at the highest dose activity change, negative = inhibition, most hits filed as inhibitors; FMDV antiviral cell assay, firefly luciferase signal; 120,000 compounds, 0.23% hits; note: nearly all actives have a fitted effect of over 60% in size
# * marks the source's active call; other numbers are inactive results; ? = inconclusive; [ ] = another dose, or the depositor's remark. Calls come from the whole dose curve. % is set by controls: 0 for no effect and ±100 for the full control effect; potency is the fitted concentration of half-maximal effect.
SMILES,FMDV Renilla,FMDV FLuc
Cc1ccc(-c2noc(COC(=O)Cc3n[nH]c(=O)c4ccccc34)n2)cc1,-6%,28%
COc1ccc(-c2c(C)c3cc(OS(=O)(=O)c4ccc(C)cc4)ccc3oc2=O)cc1,?,-31%
COc1ccccc1OCCn1cc(C(=O)C2CC2)c2ccccc21,-12%,3%
O=C(CSc1ccc2ccccc2n1)Nc1ccc2c(c1)CCC2,-1%,59%
CCOC(=O)c1ccc(NC(=O)c2cnn3c(=O)c4c(n(CC)c23)CCN(Cc2ccc(OC)cc2)C4)cc1,8%,-15%
CCCn1nc(C(=O)Nc2ncc(Cc3cccc(Cl)c3)s2)ccc1=O,?,28µM*
Fc1ccc(-c2cc(C(F)(F)F)nc(NCc3ccccc3)n2)cc1,-5%,-9%
Brc1ccc(OCc2ccccc2)c(CNCC2CCNCC2)c1,-26%,-25%
COc1ccc(NS(=O)(=O)c2ccc(-n3cccn3)cc2)cc1OC,?,8.9µM*
COc1ccc(C(=O)Oc2c(C)cc(C(O)(C(F)(F)F)C(F)(F)F)cc2C)cc1,8.9µM*,10µM*
Cc1ccccc1C(=O)NC1(C(F)(F)F)N=C(c2ccccc2)N(Cc2ccco2)C1=O (stereo not given),-5%,-18%
Cc1ccc(OCC(O)Cn2c(N)nc3c2c(=O)n(C)c(=O)n3C)cc1 (stereo not given),-14%,3%
COC(=O)C1(NC(=O)COc2ccc(Cl)cc2Cl)CCCCC1,8.9µM*,8.9µM*
c1ccc(Nc2c3c(nc4ccccc24)CCC3)cc1,-24%,-12%
CC(=O)N1CCC(C(=O)NCCC2=CCCCC2)CC1,12%,16%
COc1ccc2[nH]c(C)c(CCNCc3ccc(C(F)(F)F)cc3)c2c1,4.5µM*,?
Cc1nc(N2CCCC2)ncc1C(=O)NCc1ccc(F)cc1,10%,7%
CC(C)c1ccc(NC(=O)c2ccc(F)c(S(=O)(=O)N3CCc4ccccc43)c2)cc1,-1%,?
COC(=O)COc1ccc(C2C3=C(CC(C)(C)CC3=O)OC3=C2C(=O)CC(C)(C)C3)cc1,4%,-6%
COc1ccc(CCNC(=O)C(C)n2nc(C)c3c(C)n(-c4ccccc4)nc3c2=O)cc1OC (stereo not given),9%,23%
COc1ccc(C(=O)Nc2ccc3nc(SCC(=O)N(C)c4ccccc4)sc3c2)cc1,28µM*,?
O=C(CSc1ccc(N2CCC(C(=O)N3CCCCC3)CC2)nn1)Nc1ccc2c(c1)CCC2,3.2µM*,4µM*
CCCn1c(C)cc(C(=O)CSc2nnc(COc3ccccc3Cl)n2C)c1C,25%,7%
CCN1CCN(CCOc2ccc3c(C)c(-c4ccc(OC)c(OC)c4)c(=O)oc3c2)CC1,-5%,-8%
O=C(Oc1ccc2c(-c3cc4ccccc4oc3=O)cc(=O)oc2c1)N1CCOCC1,4%,8%
SMILES,FMDV Renilla,FMDV FLuc
COc1ccc(OC)c(NC(=O)c2ccc(-c3nc(COc4ccccc4)c(C)o3)cc2)c1,17%,0%
CC(C)c1ccc(NC(=O)c2ccc3c(c2)CCCN3S(C)(=O)=O)cc1,8.9µM*,?
Cc1nc(-c2ccc(CNC(=O)c3nccnc3N)s2)cs1,8.9µM*,?
Cc1c(C(=O)Nc2ccc3oc(-c4cccc(F)c4)nc3c2)cccc1[N+](=O)[O-],-25%,0%
CC(=O)c1[nH]c(C)c(C(=O)NCc2ccc(Cl)cc2)c1C,?,11µM*
CCOc1ccc(C(=O)c2ccc(Cl)cc2)cc1,20%,42%
CCC1CCCCN1S(=O)(=O)c1ccc(NC(=O)c2snnc2C)cc1 (stereo not given),?,18µM*
Cc1ccc(-n2nnnc2Sc2nnnn2-c2ccccc2)c(C)c1,25µM*,?
COc1ccc(Nc2cc(C)nc(Nc3ccc(NC(=O)CC(C)(C)C)cc3)n2)cc1,22µM*,?
O=C(CN1C(=O)c2ccccc2S1(=O)=O)c1ccc(F)cc1,13%,11µM*
O=C1CC2(C(=O)Nc3c(Cl)cccc32)c2cnn(Cc3ccccc3Cl)c2N1 (stereo not given),18%,-19%
Cc1ccc(CCNC(=O)C(C)n2nc(C)c3c(C)n(-c4ccc(C)cc4)nc3c2=O)cc1 (stereo not given),13µM*,?
CCNc1nc(-c2ccc(S(=O)(=O)N3CCCCCC3)cc2)cs1,-13%,-9%
COc1ccc(/C=C(/C#N)c2nc3ccccc3[nH]2)cc1,213%,145%
Cc1ccc(O)c(C(=O)N(C)Cc2c(F)cccc2Cl)c1,79%,10%
O=C(CN1CCN(c2ccc(C(F)(F)F)cn2)CC1)NC1CCCCC1,?,28µM*
COc1nc(C(=O)NC2(c3ccccc3)CCC2)cc2ccccc12,4.5µM*,?
COc1ccccc1CNC(=O)c1ncoc1-c1cccs1,18%,106%
COc1ccc(NC(=O)N2CCN(S(=O)(=O)c3cc4c(cc3Cl)NC(=O)C(C)O4)CC2)cc1 (stereo not given),3%,24%
CC(C)(C)c1ccc2c(c1)OCCOCCOc1cc(C(C)(C)C)ccc1OCCOCCO2,18µM*,28µM*
CCc1c(C)nc2nncn2c1NCc1ccc(OC)cc1,-28%,-12%
COc1ccc(-c2cc(C(F)(F)F)nc(NCc3ccccc3)n2)cc1,4µM*,?
COc1ccc(NC(=O)CCc2c(C)nc3cc(-c4cccc(F)c4)nn3c2C)cc1Cl,-6%,28µM*
Cc1ccc(NC(=O)C2CCCCC2)cc1,1%,197%
Cc1ccc(S(=O)(=O)N2CCN(CCNC(=O)c3ccc(C(F)(F)F)cc3)CC2)cc1,?,-25%
C/C(=N\NC(=O)C1CC1c1ccc(C(C)(C)C)cc1)c1ccc2c(c1)CCCC2 (stereo not given),-9%,1%
Cn1cc(C(=O)NC2CCN(Cc3noc(C(C)(C)C)n3)CC2)cn1,-10%,-2%
CC(C)(C)C(=O)NCCCC(=O)NCC1CC1,-5%,-10%
Cc1cc(C)cc(NC(=O)c2ccc3c(c2)NC(=O)CS3)c1,7%,3%
COc1ccc(Nc2nc3ccccc3nc2NS(=O)(=O)c2cccc(Cl)c2)cc1,54%,4%
